High-throughput results (PubChem)
Nrf2 block – Nrf2 pathway inhibition; A549 ARE-Fluc reporter, luciferase luminescence, 18-24 h; Potency, µM (series often up to 46 µM), actives largely listed as inhibitors; 360,000 tested, 2.1% active; also: nearly all actives have a fitted effect of over 60% in size
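Quantitative HTS in A549 cells stably bearing an antioxidant response element-firefly luciferase construct. Inhibition of Nrf2-driven transcription was scored by luminescence after 18-24 h of compound exposure at 37 °C.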
A549 tox – A549 cytotoxicity, counter-screen for Nrf2 inhibitors. A549 ARE-Fluc cells, CellTiter-Fluor viability, 18-24 h. Potency, µM (doses to about 46 µM), hits mostly inhibitors. 390,000 tested, 0.16% active
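A549 ARE-Fluc cells in 5% FBS OPTI-MEM, 5000 cells/well, rested 2 h then exposed to compounds in concentration-response for 18-24 h at 37 °C. Viability by CellTiter-Fluor fluorescence (Ex 405/Em 525) after 30 min; luciferase luminescence (BugLite, 15 min, RT) read afterwards.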
Nrf2 activator – activates Nrf2 signaling | 410,000 tested, 0.31% active | Potency, µM (top dose mostly 46.1 µM), actives largely listed as activators | AREc32 ARE-luciferase reporter (MCF7-derived line), luminescence, 24 h | AID 624171; also: nearly all actives have a fitted effect of over 65% in size
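Steps: seed AREc32_Fluc cells (1000/well, 5% FBS OPTI-MEM); incubate overnight at 37 deg C; add 23 nL compound; incubate 24 hr; add Steady-Glo; hold 30 min RT; read luminescence.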
LDHA block – LDHA (human) enzyme inhibition | P00338 | purified LDHA, NADH/diaphorase-resazurin fluorescence; hits give low values | activity change, % (values are at about 110 or 230 µM) | 480,000 tested, 0.15% active | AID 1347041; in the data active = activity change below about -30%; inconclusive = mostly about -25% to -30%
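Enzyme activity of human lactate dehydrogenase 5 (2 nM; 0.06 mM NADH, 0.2 mM pyruvate, 5 min, RT) is measured via a resazurin/diaphorase fluorescence readout of residual NADH.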
ALOX12 inh – blocks human arachidonate 12S-lipoxygenase. 580,000 tested, 1.1% active. purified 12hLO, xylenol orange hydroperoxide absorbance. Potency, µM (doses to about 108 µM), usual class: inhibitors
Target sequence (P18054 whole entry, looked up): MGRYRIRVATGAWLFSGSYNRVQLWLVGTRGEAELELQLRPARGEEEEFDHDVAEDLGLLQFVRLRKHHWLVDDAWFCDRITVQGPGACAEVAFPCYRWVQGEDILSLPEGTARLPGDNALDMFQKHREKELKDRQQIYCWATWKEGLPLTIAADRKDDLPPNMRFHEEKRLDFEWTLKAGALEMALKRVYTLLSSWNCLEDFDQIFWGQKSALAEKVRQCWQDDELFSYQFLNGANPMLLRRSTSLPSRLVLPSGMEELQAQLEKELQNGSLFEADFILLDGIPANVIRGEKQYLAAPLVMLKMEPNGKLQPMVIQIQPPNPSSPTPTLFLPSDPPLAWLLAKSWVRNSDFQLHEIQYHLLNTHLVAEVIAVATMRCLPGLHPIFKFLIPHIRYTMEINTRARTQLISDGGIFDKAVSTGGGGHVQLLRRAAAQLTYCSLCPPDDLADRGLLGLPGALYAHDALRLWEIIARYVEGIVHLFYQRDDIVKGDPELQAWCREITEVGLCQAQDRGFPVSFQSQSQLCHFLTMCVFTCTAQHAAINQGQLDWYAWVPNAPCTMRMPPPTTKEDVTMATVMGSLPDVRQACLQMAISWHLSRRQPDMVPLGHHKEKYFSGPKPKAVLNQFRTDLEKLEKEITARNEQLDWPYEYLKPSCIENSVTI
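Purified human 12hLO (150 nM final) in 25 mM Hepes, 0.01% Triton X-100, pH 7.0 was preincubated 15 min at room temperature with compound. Then 40 uM arachidonic acid was added, 30 min. Hydroperoxide was read by Fe-XO absorbance ratio 573/405 nm.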
ERG-DNA inh – inhibitors of human ERG Ets domain-DNA interaction | P11308 | Potency, µM (series often up to 76.9 µM), most hits filed as inhibitors | fluorescence polarization, His-ERG Ets domain / labelled DNA | 370,000 tested, 0.028% active; active = well fitted inhibition curve with a large enough effect in the polarisation, with a control signal flat; inconclusive = small, poorly fitted or top-dose-only effect, or effect the other way, or a change in a side signal; inactive = no such curve, though single readings can be large or run the other way; the % refers to the polarisation;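 also: polarization taken with two DNA probes labelled with fluorescein and Texas red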
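His-tagged ERG Ets domain (1 uM in the protein solution; 300mM KCl, 50mM Tris-HCl, 1mM EDTA, 1mM DTT, pH 7.5) received compound, then a probe mix of 5 nM fluorescein-DNA and 100nM Texas-615-DNA. Fluorescence polarization was read for both dyes.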
A number is an active result; - = inactive; ? = inconclusive; . = no result shown. In the library only some 2.7% were active in any assay of this set; here they are far more common. Unless noted, calls follow the shape of the dose curve; as a rule, active = well fitted curve in the direction sought with a large enough effect; inconclusive = small, poorly fitted or top-dose-only effect, or another doubt; inactive = no such curve, though single readings can be large; an effect the other way counts as inactive or inconclusive.

SMILES | Nrf2 block | A549 tox | Nrf2 activator | LDHA block | ALOX12 inh | ERG-DNA inh
O=C(CSc1nc(-c2ccc(F)cc2)[nH]c1-c1ccccc1)Nc1ccccc1 | 21µM | - | - | - | - | -
O=c1[nH]c(=O)c2[nH]c(=S)[nH]c2[nH]1 | - | - | - | - | 0.71µM | -
O=C(COc1ccc([N+](=O)[O-])c(F)c1)Nc1ccc2c(c1)CCC2 | . | . | . | - | ? | .
O=C(c1c(O)cc(O)cc1O)C1c2c(cc(O)c3c2O[C@H](c2ccc(O)cc2)[C@@H](O)C3)OC1c1ccc(O)cc1 (stereo partly drawn) | - | - | - | - | 25.1µM | -
Cc1nn(-c2ccccc2)c(C)c1C(=O)OCC(=O)c1c(N)n(CC(C)C)c(=O)n(C)c1=O | 5.8µM | ? | - | - | - | -
Cc1cc(C2CCCN2Cc2coc(-c3ccc(F)cc3)n2)on1 (stereo not drawn) | . | . | . | - | - | .
Cc1cc(C)c(S(=O)(=O)N2CCN(S(=O)(=O)N3CCCCCC3)CC2)c(C)c1 | - | - | - | - | - | -
O=C(NC(=S)Nc1ccc(N2CCCCC2)c(Cl)c1)c1ccc2c(c1)OCCO2 | 9.2µM | - | - | - | 22.4µM | -
COc1cc(OC)cc(C(=O)NC(=S)NNC(=O)[C@H]2C[C@@H]2c2ccccc2)c1 | ? | - | - | - | ? | -
O=C(O)C1=C[C@H](c2csc3ccccc23)C[C@H](OCc2ccc(CO)cc2)O1 | - | - | - | - | ? | -
O=c1cc(C(F)(F)F)[nH]c(=S)[nH]1 | . | . | . | - | 0.794µM | .
COc1ccccc1CN1CCN(C(=O)c2ccncc2)CC1 | - | - | - | -30.0 | ? | -
COc1cc(C2c3cc4c(cc3OC(NNC(N)=O)C2C)OCO4)cc(OC)c1OC (stereo not drawn) | ? | - | - | - | - | -
Cc1ccc(-n2ncc3c2CCCC3NC(=O)CCc2c(C)noc2C)cc1C (stereo not drawn) | ? | - | - | - | - | -
CC(C)c1ccc(S(=O)(=O)Nc2ccc(SC(F)F)cc2)cc1 | - | - | - | - | ? | -
O=[N+]([O-])c1ccc(N2N=C(c3ccccc3)CC2c2ccccc2O)cc1 (stereo not drawn) | . | . | . | . | 25.1µM | .
C=CCn1c(N2CCCCC2)nc2c1c(=O)[nH]c(=O)n2C | . | . | . | - | - | .
COc1ccc(NC(=O)c2cc3sc(C)c(CN4CCCCC4)c3[nH]2)cc1OC | . | . | . | . | - | .
Cc1ccccc1OCCSc1nc2cc(S(=O)(=O)N(C)C)ccc2o1 | . | . | . | - | ? | .
CC(C)[C@H](NC(=O)N1CCn2c1nc1ccccc12)C(=O)NC1CCCCC1 | 20.6µM | ? | - | - | - | -
Cc1ccc(/C=N/n2c(-c3ccc(Cl)cc3)n[nH]c2=S)s1 | - | - | - | - | - | -
CC(C)N(Cc1cnn(C)c1)S(=O)(=O)c1ccc(Cl)cc1F | . | . | . | - | - | .
O=C(Nc1oc2ccc(Cl)cc2c(=O)c1-c1ccccc1)c1ccco1 | . | . | . | - | ? | .
O=C(Nc1ccc(-c2nc3ccccc3o2)cc1)c1ccc(N2CCOCC2)c([N+](=O)[O-])c1 | 16µM | ? | - | - | - | -
CC(C)(C)NC(=O)C(c1ccccc1F)n1c(=O)c(-c2ccco2)nc2ccccc21 (stereo not drawn) | . | . | . | - | ? | .
SMILES | Nrf2 block | A549 tox | Nrf2 activator | LDHA block | ALOX12 inh | ERG-DNA inh
CC1Sc2n(c3ccccc3[n+]2C)N=C1c1ccccc1 (stereo not drawn) | 12µM | - | ? | - | - | -
CC(=O)C1=C(O)C(=O)N(c2ccccn2)C1c1ccccc1[N+](=O)[O-] (stereo not drawn) | - | - | - | - | 14µM | -
O=C(COCc1nc2ccccc2c(=O)[nH]1)Nc1nc(-c2ccc3c(c2)CCC3)cs1 | . | . | . | -31 | - | .
COc1ccc(S(=O)(=O)N2CCC(c3nc4ccccc4s3)CC2)cc1OC | - | - | - | - | - | -
COc1cc(C=CC(=O)c2cc(OC)c(OC)c(OC)c2)cc(OC)c1OC | 23.1µM | ? | - | - | - | .
CCCCCNC(=O)C(c1ccc(OC)cc1)n1c(=O)c(-c2ccco2)nc2ccccc21 (stereo not drawn) | . | . | . | - | 5.62µM | .
CC(=O)Oc1ccc2ccccc2c1C(NC(=O)Cc1ccccc1)c1ccc(Cl)cc1 (stereo not drawn) | 20.6µM | ? | - | - | - | -
CN(C)c1ccc(C(=O)Nc2nc3c(s2)CCCC3)cc1 | ? | - | - | - | ? | -
O=C(Cn1nc(-c2ccc(Cl)cc2)c2ccccc2c1=O)N1CCCC1 | . | . | . | - | - | .
CCCCCC(=O)Nc1cccc(C2=NOC3(C2)C[C@@H](C(N)=O)N(C(=O)c2cc([N+](=O)[O-])cc([N+](=O)[O-])c2C)C3)c1 (stereo partly drawn) | - | - | - | - | ? | -
CC(C)NS(=O)(=O)c1ccc(C(=O)NCc2ccc(-c3nc4ccccc4s3)o2)cc1 | . | . | . | - | 25.1µM | .
CCCCC(=O)/C=C/n1c(=S)oc2ccccc21 | ? | - | 10µM | - | - | -
